From PubChem
HCMV antiviral = blocks human cytomegalovirus replication. HFF cells, HCMV-luciferase reporter, 72 h; active compounds read low. activity change, negative = inhibition, % at 57.5 µM. actives 4.5% (n = 410,000); in the data active means activity change below about -60%; inconclusive means no clear call, values can overlap the other calls; inactive means above about -39%
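Cell-based, HFFs, 1000 cells/well, 16 h 37C; cpds in DMSO + HCMV-luc, MOI 1 PFU/cell; 72 h 37C; OneGlo luminescence after 5 min RT; norm. to buffer vs Salinomycin 10uM.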
FMDV antiviral = antivirals against foot and mouth disease virus | FMDV antiviral cell-based qHTS | Potency, µM (titrated, usually from 57.9 µM), inactives show at the top dose activity change, negative = inhibition, usual class: inhibitors | AID 1159524 | actives 1.2% (n = 410,000); calls by dose curve; tested in HEK293T cells; further: read-out not given here; potency means the concentration at half of the fitted maximal effect; nearly all actives have a fitted effect of over 45% in size
LASV entry inh = inhibitors of Lassa virus binding or cell entry | Lassa virus pseudotype entry inhibition, cell reporter | Potency, µM (titrated, usually from 37.9 µM), for inactives: top-dose activity change, negative = inhibition, usual class: inhibitors | actives 1.2% (n = 300,000) | AID 540256; calls by dose curve; tested in HEK293 cells; further: potency means the concentration at half of the fitted maximal effect; nearly all actives have a fitted effect of over 50% in size
MARV entry inh = Marburg virus entry inhibition; Marburg virus pseudotyped entry inhibition, cell reporter; Potency, µM (series often up to 37.8 µM), inactives show at the highest dose activity change, negative = inhibition, most hits filed as inhibitors; actives 1.8% (n = 300,000); calls by dose curve; tested in HEK293 cells; further: potency means the concentration at half of the fitted maximal effect
Vaccinia mCherry = vaccinia inhibition (mCherry reporter); Vaccinia virus mCherry reporter infection, fluorescence; Potency, µM (series often up to 36.5 µM), for inactives: at the highest dose activity change, negative = inhibition, hits mostly inhibitors; actives 0.63% (n = 310,000); calls by dose curve; tested in A549 cells; further: potency means the concentration at half of the fitted maximal effect; nearly all actives have a fitted effect of over 35% in size
VACV Venus inh = inhibitors of vaccinia virus (Venus reporter); Vaccinia virus Venus reporter expression, fluorescence; Potency, µM (highest dose often 36.5 µM), without a hit: top-dose activity change, negative = inhibition, actives largely listed as inhibitors; actives 0.46% (n = 330,000); calls by dose curve; tested in A549 cells; further: potency means the concentration at half of the fitted maximal effect; nearly all actives have a fitted effect of over 30% in size
* = called active by the depositor; i = inactive; ? = inconclusive; / = no result given; [ ] = another dose, or the depositor's remark. Rows were chosen to be rich in hits. Some 6.5% of all compounds tested hit in one or more screens of this group. On the % scale 0 is the no-effect control and ±100 the full control effect.

SMILES	HCMV antiviral	FMDV antiviral	LASV entry inh	MARV entry inh	Vaccinia mCherry	VACV Venus inh
Cc1cccc(CSC(Nc2ccc(F)cc2)=C(C#N)C#N)c1	-102*	?	?	2.9µM*	?	?
O=C(Cc1ccc(Cl)c(Cl)c1)N1CCCCC1CN1CCCC1 (configuration not stated)	/	-26%	?	8.9µM*	-24%	-9%
CCC1CN(Cc2ccc(COC)o2)Cc2cc(OC)ccc2O1 (configuration not stated)	/	-7%	/	/	-6%	-3%
COc1ccc(NC(=O)c2cn3c4c(ccc(Cl)c4c2=O)OC(C)C3)cc1OC (configuration not stated)	-13	-15%	-1%[46.1 µM]	/	-15%	-11%
CNC(=O)NC1CCCC(C2=NC(C)=NCC2)C1 (configuration not stated)	/	/	/	5%	/	/
Nc1ccccc1NC(=O)OCc1ccccc1	-15	/	/	/	/	/
ON/C=N/C(=S)Nc1ncc(C(F)(F)F)cc1Cl	-32	-2%	1%[46.1 µM]	?	i	-3%
CC(=O)c1c2c(cc3c(N(C)C)cccc13)CC(CO)(CO)C2	-17	/	/	/	/	/
COC(=O)C1=C(C(=O)OC)SC2(S1)C(C(=O)OC)=C(C(=O)OC)SC1=C2c2cc(C)cc(C)c2NC1(C)C	32	-21%	?	14%	-9%	-1%
CCN1Cc2c(/C=C/c3ccccc3)nc3ccc(OC)cc3c2N(c2cccc(Cl)c2)C1	-102*	40µM*	/	/	?	?
Cc1ccc(NC(=O)COC(=O)c2cccc3c2C(=O)c2ccccc2C3=O)c(C)c1	-67*	-4%	-25%	?	-14%	-7%
COc1cc2c(cc1[N+](=O)[O-])-c1ccc([N+](=O)[O-])cc1C2=NNC(N)=S	/	0%	/	/	i	-20%
COc1ccc(OC)c(NC(=O)C2Cc3ccccc3CN2S(=O)(=O)c2ccc(F)cc2)c1 (configuration not stated)	-39	-7%	?	?	-11%	-5%
CN(C)c1ccc(C=c2c3cc(O)ccc3n3c2cc(-c2ccccc2)[n+]3C)cc1	-101*	-21%	?	?	107%	132%
C=CC[C@@H]1C=CC(O/N=C(\C)CCC(=O)OC[C@H]2O[C@H](C#Cc3ccccc3)C=C[C@@H]2Oc2ccc(C)cc2)[C@@H](CO)O1 (some centres not stated)	/	/	/	29%[14.2 µM]	/	/
COc1ccc(-c2cn3c(C)c(C(=O)N4CCN(c5ccccc5F)CC4)sc3n2)cc1	-60*	-11%	/	/	15%	-10%
Cc1nc(C(C)NC2CCN(c3cccc(NC(=O)c4ccncc4)c3)CC2)cs1 (configuration not stated)	/	11%	/	/	-10%	-6%
CCOC(=O)C1CCCN(c2cc(C)nc3c(-c4ccccc4OC)c(C)nn23)C1 (configuration not stated)	1	?	6%[46.1 µM]	/	-3%	-7%
CO[C@H]1[C@H](NC(=O)c2ccsc2)c2ccccc2C12CCN(Cc1cccn1-c1ccccn1)CC2	/	-16%	/	/	-7%	1%
c1cncc(-c2nc(-c3ccco3)cs2)c1	6	37%	3%	23%	-5%	-1%
c1ccc(Cc2nnc(Sc3ccccc3)c3ccccc23)cc1	-88*	?	-16%	-28%	-15%	-23%
O=c1cc(-c2ccccc2Br)[nH]c2ccccc12	-90*	/	/	/	/	/
Cc1ccc(-n2cc(CN3CCC(O)(c4ccccn4)CC3)c(-c3ccc(F)cc3)n2)cc1	?	-29%	?	4µM*	?	?
COc1cc2c(cc1OC)C(C)N(C(=O)c1cc(Cl)nc(Cl)c1)CC2 (configuration not stated)	42	-29%	/	/	/	/
O=S(=O)(c1ccccc1)c1nc(-c2ccccc2)oc1N1CCN(c2cccc(Cl)c2)CC1	-2	-10%	8%[46.1 µM]	4%[46.1 µM]	-13%	-1%
Cc1ccc(C)c2[nH]c(=O)c(CN(CC3CCCO3)C(=S)NCc3ccco3)cc12 (configuration not stated)	0	7%	-24%[46.1 µM]	?	-4%	-21%
CC/C(=N\N1CCCCCC1)c1c(O)n(-c2ccc(C)cc2)c(=O)[nH]c1=O	-19	0%	0.4µM*	11%	i	-18%
CCn1nc(-c2ccccc2)nc2c(=O)n(C)c(=O)nc1-2	/	1.8µM*	?	0.89µM*	2.5µM*	2.2µM*
Cc1nc2c(C)cccc2c2c1CCN2c1ccccc1F	?	?	-22%[46.1 µM]	?	i	-1%
CCOc1ccc(C2c3c(oc4ccc(C)cc4c3=O)C(=O)N2CCCN(C)C)cc1OC (configuration not stated)	11	5%	?	/	-16%	2%
